This passage reports outcome and AC50 results from PubChem BioAssay (EPA / NIEHS).

SMILES strings stand for the structures. Inconclusive results are not listed. The source made the active and inactive calls. How the source made its calls, unless noted: active means hit-call score of the fitted dose curve at least 0.9, where 1 is the maximum; inconclusive means response in the unintended direction; inactive means score below 0.9.

Read-out in test [1]: sulfotransferase (SULT2A), SULT2A1 (gene 6822)
The experiment in a line: CLD_SULT2A_6hr: CellzDirect (CLD) Gene Expression Assay for sulfotransferase (SULT2A) at 6 hours (AID 2283669).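 Further: hits raise transcript level above the DMSO vehicle baseline.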 In a few lines: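 Primary human hepatocytes from two donor preparations were dosed daily with chemicals or 0.2% DMSO and harvested at 6 h. Transcript induction read by qNPA chemiluminescence, fitted for gain of signal relative to DMSO; morphology-based cytotoxicity annotated.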

Test [2] can be described thus: CLD_ACTIN_24hr: CellzDirect (CLD) Gene Expression Assay for Baseline Control (Actin) at 24 hours (AID 2283670). In a few lines: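 Primary human hepatocytes dosed over multiple concentrations with 0.2% DMSO vehicle; actin mRNA measured at 24 h by qNPA chemiluminescence. Background control endpoint, fitted as gain of signal versus DMSO.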
Read-out in test [3]: glucuronosyltransferase (UGT1A1), UGT1A1 (gene 54658)
Description: CLD_UGT1A1_6hr: CellzDirect (CLD) Gene Expression Assay for glucuronosyltransferase (UGT1A1) at 6 hours (AID 2283672). In a few lines:
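Primary human hepatocytes from two donor preparations, dosed with fresh solutions in 0.2% DMSO, harvested at 6 h. UGT1A1 mRNA measured by qNPA chemiluminescence; induction fitted upward versus DMSO.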

Test [4] is described as follows: CLD_ACTIN_6hr: CellzDirect (CLD) Gene Expression Assay for Baseline Control (Actin) at 6 hours (AID 2283676).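 Further: active means increased actin mRNA relative to DMSO vehicle.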 In a few lines: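 Primary human hepatocytes dosed with fresh chemical solutions (vehicle 0.2% DMSO), harvested at 6 h. Actin mRNA quantified by quantitative nuclease protection assay with chemiluminescent read-out, as background control relative to DMSO.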

Test [5] is described as follows: CCTE_Padilla_ZF_144hpf_TERATOSCORE: (Legacy) CCTE's 144 Hour Post-fertilization zebrafish Assay Teratoscore, Padilla Lab (AID 2283679; active means hit-call score of the fitted dose curve at least 0.9, where 1 is the maximum; inactive means score below 0.9;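 on AC50: zebrafish embryos with chorions exposed by immersion from 6-8 hpf to 5 dpf with daily renewal; teratogenicity score from eye scoring of death hatching and malformations at 144 hpf; higher score means more developmental defects relative to DMSO baseline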). In a few lines:
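Larvae scored by eye at 144 hpf for death, hatching and malformations after a day in clean Hanks'. Before that, daily-renewed exposure at 80 uM (0.4% DMSO, 26C) from roughly 6-8 hpf through 5 dpf, 4 embryos per chemical.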

Read-out in test [6]: Cytochrome P450 3A4 (Homo sapiens) (UniProt P08684)
The experiment in a line: CLD_CYP3A4_6hr: CellzDirect (CLD) Gene Expression Assay for xenobiotic metabolism (CYP3A4) at 6 hours (AID 2283680). In a few lines:
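Primary human hepatocytes (two donor preparations) dosed; CYP3A4 mRNA harvested at 6 h and quantified by qNPA chemiluminescence. Gain of signal fitted against 0.2% DMSO vehicle; cytotoxicity flagged by phase-contrast morphology.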

Read-out in test [7]: xenobiotic metabolism (CYP1A1), CYP1A1 (gene 1543)
The experiment in a line: CLD_CYP1A1_24hr: CellzDirect (CLD) Gene Expression Assay for xenobiotic metabolism (CYP1A1) at 24 hours (AID 2283673).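 Further: CYP1A1 mRNA level by quantitative nuclease protection with chemiluminescence.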 In a few lines:
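Primary human hepatocytes dosed daily with fresh solutions in 0.2% DMSO vehicle. mRNA measured at 24 h by quantitative nuclease protection assay with chemiluminescence; gain-of-signal fit versus DMSO, with morphology-based cytotoxicity flags.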

Read-out in test [8]: Cytochrome P450 2B6 (Homo sapiens) (UniProt P20813)
Description: CLD_CYP2B6_6hr: CellzDirect (CLD) Gene Expression Assay for xenobiotic metabolism (CYP2B6) at 6 hours (AID 2283677).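 Further: actives raise CYP2B6 transcript above DMSO baseline so AC50 marks an inducer.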 In a few lines: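 Primary human hepatocytes dosed with chemicals at multiple concentrations, vehicle 0.2% DMSO; CYP2B6 mRNA induction measured 6 h after dosing by quantitative nuclease protection assay with chemiluminescence, gain of signal fitted relative to DMSO.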

Read-out in test [9]: Cytochrome P450 (CYP24A1_1), CYP24A1 (gene 1591)
The experiment in a line: LTEA_HepaRG_CYP24A1_1: Life Technologies and Expression Analysis (LTEA) Assay for Cytochrome P450 (CYP24A1_1) using HepaRG (AID 2283671; active means hit-call score of the fitted dose curve at least 0.9, where 1 is the maximum; inactive means score below 0.9). The settings on record: mRNA level, 48 h; actives raise or lower the signal. In a few lines: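 HepaRG, 48 h exposure, 8-pt half-log series from 100 uM in 0.5% DMSO, duplicates. Readout: TaqMan qRT-PCR of CYP24A1 mRNA, housekeeping-normalized (ACTB/GAPDH/POLR2A). Bidirectional curve fit vs DMSO baseline.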

Read-out in test [10]: ABC Transporter (ABCB11), ABCB11 (gene 8647)
Description: CLD_ABCB11_6hr: CellzDirect (CLD) Gene Expression Assay for ABC Transporter (ABCB11) at 6 hours (AID 2283675).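 Further: hits raise ABCB11 mRNA level so AC50 marks induction.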 In a few lines:
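Human primary hepatocytes (two donor preparations) given fresh chemical daily at multiple concentrations, vehicle 0.2% DMSO. ABCB11 mRNA induction measured 6 h after dosing by qNPA chemiluminescence versus DMSO; cytotoxicity annotated from morphology.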

Sequence of Cytochrome P450 3A4 (Homo sapiens) (P08684 whole entry, looked up): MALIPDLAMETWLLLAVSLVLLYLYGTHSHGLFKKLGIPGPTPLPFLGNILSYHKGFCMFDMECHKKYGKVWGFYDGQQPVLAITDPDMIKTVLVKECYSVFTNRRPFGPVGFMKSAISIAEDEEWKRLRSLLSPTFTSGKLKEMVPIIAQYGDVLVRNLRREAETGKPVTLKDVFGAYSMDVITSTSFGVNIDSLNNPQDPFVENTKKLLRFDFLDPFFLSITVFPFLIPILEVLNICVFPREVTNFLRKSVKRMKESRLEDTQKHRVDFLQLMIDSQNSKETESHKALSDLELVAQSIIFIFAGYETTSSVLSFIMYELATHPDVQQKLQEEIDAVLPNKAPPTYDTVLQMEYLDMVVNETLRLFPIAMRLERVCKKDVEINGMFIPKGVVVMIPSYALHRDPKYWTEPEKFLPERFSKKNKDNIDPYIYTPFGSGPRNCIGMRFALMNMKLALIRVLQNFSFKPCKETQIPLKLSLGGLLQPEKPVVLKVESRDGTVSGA

For the compound `COCc1cnc(C2=NC(C)(C(C)C)C(=O)N2)c(C(=O)O)c1` (configuration not stated), the call in test [1], in test [2], in [3], in test [4] and in [6] was inactive. Also, in [5], the concentration at half-maximal activity (AC50) (as a rule, the concentration at which the activity in the assay is half-maximal) is 5.5 µM (active).

For the compound `Cc1nc(N(C)C)nc(OC(=O)N(C)C)c1C`, the result in test [1], in test [3], in test [4] and in test [5] was inactive. Further, the AC50 is 2.75 µM (active) in [7], 3.94 µM (active) in test [8] and 5.6 µM (active) in test [6].

For `CSC(=O)c1c(C(F)F)nc(C(F)(F)F)c(C(=O)SC)c1CC(C)C`, the compound was classed as inactive in test [1], in [2], in [3], in [4] and in [6]. In addition, the AC50 in [7] is 4.78 µM (active); in test [8], 2.11 µM (active); in [5] it was 9.65 µM (active).

Take `CO/N=C(/C1=NOCCO1)c1ccccc1Oc1ncnc(Oc2ccccc2Cl)c1F`: the result in test [1], in test [2], in test [7], in [4] and in [6] was inactive. Moreover, the AC50 in [5] is 0.182 µM (active).

For `COc1cc(Cl)c(OC)cc1Cl`, the outcome in test [1], in [3], in [7] and in test [6] was inactive. Further, in test [8], the AC50 is 0.618 µM (active).

Consider `C=CCOC(=O)C(C)(C)OC(=O)c1cc(-n2c(=O)cc(C(F)(F)F)n(C)c2=O)ccc1Cl`, for which the result in test [1] and in test [3] was inactive. The values for the AC50 in test [5] and in test [6] were 0.00588 µM (active) and 0.29 µM (active), respectively.

On to `OC(c1ccc(Cl)cc1)(c1ccc(Cl)cc1)C(Cl)(Cl)Cl`, for which the compound was classed as inactive in [1] and in test [3]. Moreover, the results for the AC50 in test [7], in [5] and in [6] were 20 µM (active), 12 µM (active) and 3.68 µM (active), respectively.

With `CC(C)=CC1C(C(=O)OCc2coc(Cc3ccccc3)c2)C1(C)C` (configuration not stated), the result in test [3], in test [7] and in [6] was inactive. In addition, in [5], the AC50 was 1.71 µM (active).

Turning to `Nc1c(Cl)c(Cl)nc(C(=O)O)c1Cl`, the result in test [9], in [3], in test [7], in test [4] and in [5] was inactive.

Consider `CCOc1nc(F)cc2nc(S(=O)(=O)Nc3c(Cl)cccc3Cl)nn12`, for which the outcome in [1], in test [3], in [5] and in test [6] was inactive. The AC50 in test [7] is 20 µM (active).

Turning to `Cc1ccc(N=CN(C)C=Nc2ccc(C)cc2C)c(C)c1`, the call in [1] and in test [4] was inactive. Also, the AC50 in [7] is 1.9 µM (active); in [5] it was 27.5 µM (active).

Regarding `COc1cc(OC)nc(NC(=O)NS(=O)(=O)c2ncccc2OCC(F)(F)F)n1`, the outcome in test [1], in test [7], in test [4] and in test [5] was inactive.

`CCCCC(O)(Cn1cncn1)c1ccc(Cl)cc1Cl` (configuration not stated): the result in test [2], in test [3], in test [4] and in test [6] was inactive. For the same compound, the AC50 is 4.35 µM (active) in test [7] and 36.5 µM (active) in test [5].

`CC(C)N1C(=O)c2ccccc2NS1(=O)=O`: the compound was called inactive in [2], in test [3], in test [7], in test [10], in test [4] and in test [5].

Turning to `O=C1C2CC=CCC2C(=O)N1SC(Cl)(Cl)Cl` (configuration not stated), the compound was called inactive in test [2], in [7] and in test [4]. Further, the AC50 in test [5] was 1.96 µM (active).

For `CCNC(=O)NC(=O)C(C#N)=NOC`, the compound was called inactive in [3]. Moreover, in test [5], the AC50 is 33.1 µM (active).

With `CCN(CC)c1nc(C)cc(OP(=S)(OC)OC)n1`, the outcome in test [1] and in test [3] was inactive. Further, the AC50 was 5.14 µM (active) in [7], 1.59 µM (active) in test [8] and 14.8 µM (active) in test [5].

`CC(C)N1C(=O)N(c2ccccc2)CSC1=NC(C)(C)C`: the compound was called inactive in [3], in [4] and in test [6]. The concentration at half-maximal activity (AC50) in test [5] is 1.48 µM (active).

Turning to `CC(C)(C)C(=O)C(Oc1ccc(Cl)cc1)n1cncn1` (configuration not stated), the call in test [1] and in test [3] was inactive. Besides, the values for the AC50 in test [7], in [5] and in test [6] were 9.03 µM (active), 17.4 µM (active) and 0.434 µM (active), respectively.

As for `Clc1nc(Cl)nc(Nc2ccccc2Cl)n1`, the outcome in [2], in test [3], in [7], in test [4], in test [8] and in test [6] was inactive. The AC50 in test [5] was 52 µM (active).
